Source: PubChem BioAssay (EPA / NIEHS)
Inconclusive results are not listed. Calls of active or inactive are those of the source. How the source made its calls, unless noted: active means hit-call score of the fitted dose curve at least 0.9, where 1 is the maximum; inactive means score below 0.9.

Columns and labels:
[1] = read-out: Matrix Metallopeptidase 9 (MMP9), MMP9 (gene 4318); assay: BSK_KF3CT_MMP9: BioMAP Diversity Plus: KF3CT Assay for Matrix Metallopeptidase 9 (MMP9) Biomarker Activity (AID 2283074); conditions: primary human keratinocytes with fibroblasts; actives raise or lower the signal
In short: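 Values come from bidirectional fitting relative to DMSO of MMP-9 levels, which were measured by ELISA. Measurements were taken 24 h after chemical dosing of a keratinocyte and foreskin fibroblast co-culture.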

[2] = read-out: urokinase plasminogen activator (uPA), PLAU (gene 5328); assay: BSK_KF3CT_uPA: BioMAP Diversity Plus: KF3CT Assay for urokinase plasminogen activator (uPA) Biomarker Activity (AID 2283075); conditions: primary human keratinocytes with fibroblasts; actives raise or lower the signal
In short: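 Values derive from bidirectional fitting against DMSO controls. Keratinocyte/foreskin fibroblast co-cultures received chemical; 24 h later uPA was detected by ELISA, with SRB total-protein staining in parallel wells for overt cytotoxicity.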

[3] = read-out: E-selectin (Homo sapiens) (UniProt P16581); assay: BSK_LPS_Eselectin: BioMAP Diversity Plus: LPS Assay for Eselectin Biomarker Activity (AID 2283077); conditions: primary human HUVEC with PBMC; actives raise or lower the signal
In short: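 Signal of E-selectin, detected by ELISA, served as the endpoint; cells were umbilical vein endothelium with PBMC, read 24 h after treatment. DMSO defined baseline, and both increases and decreases were fitted.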

[4] = read-out: Interleukin-8 (IL8), CXCL8 (gene 3576); assay: BSK_LPS_IL8: BioMAP Diversity Plus: LPS Assay for Interleukin-8 (IL8) Biomarker Activity (AID 2283078); conditions: primary human HUVEC with PBMC; actives raise or lower the signal
In short: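 Endothelial cells and PBMC from human donors are co-cultured, treated with chemicals and LPS, then assayed for IL-8 by ELISA after 24 h. Parallel SRB staining (0.1% SRB after 10% TCA fixation, 560 nm) flags cytotoxicity.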

[5] = read-out: Interleukin-1 alpha (IL1a), IL1A (gene 3552); assay: BSK_LPS_IL1a: BioMAP Diversity Plus: LPS Assay for Interleukin-1 alpha (IL1a) Biomarker Activity (AID 2283080); conditions: primary human HUVEC with PBMC; actives raise or lower the signal
In short: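 Measured: IL-1 alpha via ELISA at 24 h in LPS-activated human umbilical vein endothelium–PBMC co-culture. Baseline: DMSO, bidirectional fitting.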

[6] = read-out: Monocyte Chemoattractant Protein-1 (MCP1), CCL2 (gene 6347); assay: BSK_LPS_MCP1: BioMAP Diversity Plus: LPS Assay for Monocyte Chemoattractant Protein-1 (MCP1) Biomarker Activity (AID 2283081); conditions: primary human HUVEC with PBMC; actives raise or lower the signal
In short: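 LPS-stimulated HUVEC/PBMC co-culture; chemical, 24 h; MCP-1 by ELISA; bidirectional fit vs DMSO; cytotoxicity via SRB (0.1% stain, 10% TCA fix, 560 nm) in parallel wells.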

[7] = BSK_LPS_PGE2: BioMAP Diversity Plus: LPS Assay for Prostaglandin E2 (PGE2) Biomarker Activity (AID 2283082); conditions: primary human HUVEC with PBMC; actives raise or lower the signal
In short: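 PGE2 release measured by ELISA in an LPS-activated co-culture of human umbilical vein endothelial cells and peripheral blood mononuclear cells, read at 24 h post-dosing. DMSO served as baseline for bidirectional curve fitting.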

[8] = read-out: Macrophage colony-stimulating factor (MCSF), CSF1 (gene 1435); assay: BSK_LPS_MCSF: BioMAP Diversity Plus: LPS Assay for Macrophage colony-stimulating factor (MCSF) Biomarker Activity (AID 2283083); conditions: primary human HUVEC with PBMC; actives raise or lower the signal
In short: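 Compound is added to a human vascular primary co-culture of umbilical vein endothelium and blood mononuclear cells. After 24 h, M-CSF is quantified by ELISA. Signal changes are fitted in both directions against DMSO.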

[9] = read-out: Tissue Factor, F3 (gene 2152); assay: BSK_LPS_TissueFactor: BioMAP Diversity Plus: LPS Assay for Tissue Factor Biomarker Activity (AID 2283084); conditions: primary human HUVEC with PBMC; actives raise or lower the signal
In short: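 In this co-culture system of umbilical vein endothelium with PBMC, stimulated with LPS, cell-surface CD142 is detected by ELISA at 24 h. Endpoint values derive from bidirectional fitting, DMSO serving as baseline.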

[10] = read-out: Tumor necrosis factor (Homo sapiens) (UniProt P01375); assay: BSK_LPS_TNFa: BioMAP Diversity Plus: LPS Assay for Tumour Necrosis Factor alpha (TNFa) Biomarker Activity (AID 2283085); conditions: primary human HUVEC with PBMC; actives raise or lower the signal
In short: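 TNFa was quantified by ELISA in LPS-activated co-cultures of human endothelial cells and PBMC, 24 h post-dosing. Both increases and decreases versus DMSO were fitted.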

[11] = read-out: Vascular cell adhesion molecule 1 (VCAM1), VCAM1 (gene 7412); assay: BSK_LPS_VCAM1: BioMAP Diversity Plus: LPS Assay for Vascular cell adhesion molecule 1 (VCAM1) Biomarker Activity (AID 2283086); conditions: primary human HUVEC with PBMC; actives raise or lower the signal
In short: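 VCAM-1 quantified by ELISA in an LPS-activated co-culture of human endothelial cells and peripheral blood mononuclear cells, read 24 h post-treatment. Fitted in both directions versus DMSO; parallel SRB staining flags overt cytotoxicity.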

CD38, CD38 (gene 952) = assay: BSK_SAg_CD38: BioMAP Diversity Plus: SAg Assay for CD38 Biomarker Activity (AID 2283087); conditions: primary human HUVEC with PBMC; actives raise or lower the signal
In short: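 CD38 quantified by ELISA (fluorescence) in a superantigen-activated endothelial cell–PBMC co-culture at 24 h post-dose. Activity fitted in both directions relative to DMSO; parallel SRB and Alamar Blue cytotoxicity read-outs.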

CD40, CD40 (gene 958) = assay: BSK_SAg_CD40: BioMAP Diversity Plus: SAg Assay for CD40 Biomarker Activity (AID 2283088); conditions: primary human HUVEC with PBMC; actives raise or lower the signal
In short: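 Fluorescence ELISA read-out of CD40 from umbilical vein endothelium plus peripheral blood mononuclear cells, sampled 24 h after dosing. Values come from bidirectional curve fitting with DMSO as baseline.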

CD69, CD69 (gene 969) = assay: BSK_SAg_CD69: BioMAP Diversity Plus: SAg Assay for CD69 Biomarker Activity (AID 2283089); conditions: primary human HUVEC with PBMC; actives raise or lower the signal
In short: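 Endothelial/PBMC co-culture; chemical added; 24 h incubation; CD69 ELISA with fluorescence detection; bidirectional fit vs DMSO.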

[12] = read-out: Monocyte Chemoattractant Protein-1 (MCP1), CCL2 (gene 6347); assay: BSK_SAg_MCP1: BioMAP Diversity Plus: SAg Assay for Monocyte Chemoattractant Protein-1 (MCP1) Biomarker Activity (AID 2283090); conditions: primary human HUVEC with PBMC; actives raise or lower the signal
In short: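 Values derive from bidirectional fitting of ELISA-measured MCP1 against DMSO controls. Readings were taken 24 h after dosing human vascular endothelial cells co-cultured with peripheral blood mononuclear cells under superantigen stimulation.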

[13] = read-out: E-selectin (Homo sapiens) (UniProt P16581); assay: BSK_SAg_Eselectin: BioMAP Diversity Plus: SAg Assay for Eselectin Biomarker Activity (AID 2283091); conditions: primary human HUVEC with PBMC; actives raise or lower the signal
In short: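 Primary human endothelial cells and peripheral blood mononuclear cells were co-cultured and exposed to chemical for 24 hours. E-selectin levels were then quantified by ELISA, with bidirectional curve fitting normalised to DMSO controls.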

[14] = read-out: Monokine induced gamma interferon (MIG), CXCL9 (gene 4283); assay: BSK_SAg_MIG: BioMAP Diversity Plus: SAg Assay for Monokine induced gamma interferon (MIG) Biomarker Activity (AID 2283092); conditions: primary human HUVEC with PBMC; actives raise or lower the signal
In short: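 Measures CXCL9 protein by ELISA in a human vascular primary-cell co-culture (umbilical vein endothelium with PBMC) 24 h after chemical addition. Activity is scored up or down from the DMSO control.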

[15] = read-out: Interleukin-8 (IL8), CXCL8 (gene 3576); assay: BSK_SAg_IL8: BioMAP Diversity Plus: SAg Assay for Interleukin-8 (IL8) Biomarker Activity (AID 2283094); conditions: primary human HUVEC with PBMC; actives raise or lower the signal
In short: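 ELISA readout of IL-8 from a superantigen-activated endothelial/PBMC primary human co-culture, taken 24 h post-dosing and fitted in both directions against DMSO; parallel SRB total-protein staining flags overt cytotoxicity.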

[16] = BSK_SAg_Proliferation: Cell Proliferation Assessment in the BioMAP Diversity Plus: SAg Assay (AID 2283095); conditions: primary human HUVEC with PBMC;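 further: relative cell number as total protein by SRB absorbance in sub-confluent culture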
In short: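 Relative cell number in the endothelial cell/PBMC co-culture was quantified at 96 h by SRB staining (0.1% SRB, 10% TCA fixation, read at 560 nm). Curves were fitted in both directions relative to DMSO baseline.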

[17] = BSK_SAg_SRB: Viability Assessment in the BioMAP Diversity Plus: SAg Assay (AID 2283096); conditions: primary human HUVEC with PBMC;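 further: cells read one day after compound addition; hits may be either gain or loss of signal compared with DMSO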
In short: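 This overt-cytotoxicity endpoint quantifies protein in human endothelial/PBMC co-cultures at 24 h using SRB absorbance (560 nm) after trichloroacetic acid fixation. Values reflect signal change from the DMSO negative control, fitted bidirectionally.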

[18] = TOX21_p53_BLA_p2_viability: Viability Assessment in the Tox21 HCT-116 p53 Agonism Beta-lactamase Assay, Phase 2 (AID 2283591; active means hit-call score of the fitted dose curve at least 0.9, where 1 is the maximum;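 further: compound exposure lasted 16 h at 37 °C; actives lower the ATP signal meaning cytotoxicity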)
In short: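 HCT-116 p53-bla cells (4000/well) rested 5 h at 37C, then received compounds in DMSO (217-fold dilution) for 16 h at 37C, 5% CO2. After the CCF4 read, CellTiter-Glo was added; ATP luminescence was read after 30 min at room temperature.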

[19] = molecular target: Cellular tumor antigen p53 (Homo sapiens) (UniProt P04637); assay: TOX21_p53_BLA_p2_ratio: Tox21 HCT-116 p53 Agonism Beta-lactamase Assay, Ratio, Phase 2 (AID 2283592; active means hit-call score of the fitted dose curve at least 0.9, where 1 is the maximum)
Cellular tumor antigen p53 (Homo sapiens), sequence (P04637 whole entry, looked up): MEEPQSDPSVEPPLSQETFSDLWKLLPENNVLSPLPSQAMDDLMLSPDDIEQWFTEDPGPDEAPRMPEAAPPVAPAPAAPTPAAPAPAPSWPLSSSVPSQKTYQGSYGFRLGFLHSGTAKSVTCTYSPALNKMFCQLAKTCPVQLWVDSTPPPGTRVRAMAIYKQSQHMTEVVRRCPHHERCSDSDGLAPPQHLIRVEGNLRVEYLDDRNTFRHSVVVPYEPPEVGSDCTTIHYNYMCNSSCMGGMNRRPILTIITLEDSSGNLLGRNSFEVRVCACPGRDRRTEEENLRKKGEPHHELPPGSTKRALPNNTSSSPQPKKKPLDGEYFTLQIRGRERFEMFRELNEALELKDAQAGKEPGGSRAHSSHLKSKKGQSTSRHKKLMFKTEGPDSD
In short: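 Cleaved-to-uncleaved substrate ratio (460 vs 530 nm) measured in HCT116 cells with an inducible beta-lactamase reporter linked to p53 activity. Compounds incubated 16 h at 37C before 2 h room-temperature CCF4-AM loading.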

[20] = TOX21_p53_BLA_p3_viability: Viability Assessment in the Tox21 HCT-116 p53 Agonism Beta-lactamase Assay, Phase 3 (AID 2283593; active means hit-call score of the fitted dose curve at least 0.9, where 1 is the maximum;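 further: cells exposed to compound for 16 h before reading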)
In short: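 HCT-116 cells (4000/well) rested 5 h at 37C, then got DMSO compounds by pin tool (217-fold dilution) for 16 h at 37C, 5% CO2. After the bla read, CellTiter-Glo was added and luminescence read at 30 min, room temperature.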

[21] = molecular target: Cellular tumor antigen p53 (Homo sapiens) (UniProt P04637); assay: TOX21_p53_BLA_p3_ratio: Tox21 HCT-116 p53 Agonism Beta-lactamase Assay, Ratio, Phase 3 (AID 2283596; active means hit-call score of the fitted dose curve at least 0.9, where 1 is the maximum)
In short: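 Cells were seeded at 4000/well, rested 5 h at 37C, then dosed with DMSO compound solutions (217-fold dilution) for 16 h. CCF4-AM substrate was loaded for 2 h at room temperature, and the 460/530 nm emission ratio was fitted for gain of signal versus DMSO.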

[22] = molecular target: Cellular tumor antigen p53 (Homo sapiens) (UniProt P04637); assay: TOX21_p53_BLA_p5_ratio: Tox21 HCT-116 p53 Agonism Beta-lactamase Assay, Ratio, Phase 5 (AID 2283599; active means hit-call score of the fitted dose curve at least 0.9, where 1 is the maximum)
In short: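 HCT-116 cells carrying a p53-inducible beta-lactamase reporter were seeded at 4000 cells/well and dosed after 5 h with compound in DMSO (217-fold dilution). After 16 h at 37C, CCF4-AM substrate was added for 2 h, and the 460/530 nm emission ratio was scored as gain-of-signal versus DMSO.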

[23] = TOX21_p53_BLA_p5_viability: Viability Assessment in the Tox21 HCT-116 p53 Agonism Beta-lactamase Assay, Phase 5 (AID 2283600; active means hit-call score of the fitted dose curve at least 0.9, where 1 is the maximum)
In short: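 Viability is taken from cellular ATP content, measured by luciferase luminescence in the same wells after the beta-lactamase ratio read. Cells are seeded at 4000 per well and exposed to DMSO-dissolved compounds, diluted 217-fold, for 16 h.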

[24] = molecular target: Cellular tumor antigen p53 (Homo sapiens) (UniProt P04637); assay: TOX21_p53_BLA_p4_ratio: Tox21 HCT-116 p53 Agonism Beta-lactamase Assay, Ratio, Phase 4 (AID 2283601; active means hit-call score of the fitted dose curve at least 0.9, where 1 is the maximum)
In short: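 HCT116 cells carrying an inducible beta-lactamase reporter were plated at 4000 cells/well, rested 5 h, then exposed to compounds in DMSO (217-fold dilution) for 16 h at 37C. CCF4-AM substrate was loaded 2 h at room temperature; 460/530 nm emission ratio scored gain-of-signal versus DMSO.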

[25] = CCTE_Shafer_MEA_acute_spike_number: CCTE's Neural Acute Assay for Total Number of Spikes, Shafer Lab (AID 2284008);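 further: curve fitted for decrease in spike count so AC50 reflects inhibitors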
In short: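 Cortical neurons from rat, matured to DIV 13 or 15 on microelectrode arrays, are recorded at 37 C before and during 40-min exposure to 0.03-40 uM compound. Wells need >/= 10 active electrodes.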

Measured: AC50

E-selectin (Homo sapiens), sequence (P16581 whole entry, looked up): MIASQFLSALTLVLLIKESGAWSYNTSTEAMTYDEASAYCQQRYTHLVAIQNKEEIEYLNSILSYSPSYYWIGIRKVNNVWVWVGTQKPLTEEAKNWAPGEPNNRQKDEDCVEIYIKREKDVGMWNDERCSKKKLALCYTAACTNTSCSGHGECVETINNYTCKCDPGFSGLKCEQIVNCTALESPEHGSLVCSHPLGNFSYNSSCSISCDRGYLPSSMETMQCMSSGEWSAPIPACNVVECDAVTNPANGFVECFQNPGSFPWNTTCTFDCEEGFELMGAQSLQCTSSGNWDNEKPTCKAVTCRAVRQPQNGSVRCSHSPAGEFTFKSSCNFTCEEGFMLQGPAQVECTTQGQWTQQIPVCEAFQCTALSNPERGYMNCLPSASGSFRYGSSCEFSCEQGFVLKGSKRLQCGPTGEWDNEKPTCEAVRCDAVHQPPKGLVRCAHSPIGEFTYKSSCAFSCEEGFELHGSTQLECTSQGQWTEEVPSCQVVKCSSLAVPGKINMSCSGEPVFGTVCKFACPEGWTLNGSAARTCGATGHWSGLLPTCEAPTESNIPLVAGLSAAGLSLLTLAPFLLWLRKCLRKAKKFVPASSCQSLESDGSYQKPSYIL
Tumor necrosis factor (Homo sapiens), sequence (P01375 whole entry, looked up): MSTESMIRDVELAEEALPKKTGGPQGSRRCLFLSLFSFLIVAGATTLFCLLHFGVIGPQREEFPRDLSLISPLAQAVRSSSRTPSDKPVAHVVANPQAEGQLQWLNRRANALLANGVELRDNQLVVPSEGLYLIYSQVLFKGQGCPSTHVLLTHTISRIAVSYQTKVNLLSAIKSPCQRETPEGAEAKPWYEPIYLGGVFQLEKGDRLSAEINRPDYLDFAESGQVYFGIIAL

CCCC[N+](CCCC)(CCCC)CCCC
active: [25] 4.44 nM
inactive: [1] | [2] | [3] | [4] | [5] | [6] | [7] | [8] | [9] | [10] | [11] | CD38, CD38 (gene 952) | CD40, CD40 (gene 958) | CD69, CD69 (gene 969) | [12] | [13] | [14] | [15] | [16] | [17] | [18] | [19] | [20] | [21] | [22] | [23] | [24]
